Screening data from PubChem BioAssay.
mHTT CaM bind – inhibitors of human mutant huntingtin-calmodulin interaction | AlphaScreen His-mHTT/GST-CaM binding, luminescence | inhibition, % at 15 µM | 3.6% of 190,000 active;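 further: 0% = both proteins with DMSO and 100% = one protein alone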
Pf apPOL inh – Pf-apPOL DNA polymerase inhibition; inhibition, % at 10 µM; 0.25% of 210,000 active; Recombinant Pf-apPOL, molecular beacon fluorescence, 1.5 h; AID 1794808
* marks the source's active call; other numbers are inactive results; x = no result given; ! = not confirmed by another sample. An excerpt weighted towards active compounds, which were near 3.5% of everything screened. No stated cut-off is given here; in the data, active means inhibition above about 50%; inactive means the rest.

SMILES	mHTT CaM bind	Pf apPOL inh
CCCCC[C@H](C)N1C[C@@H](COCc2ccccc2)Oc2cc(N3CC[C@H](O)C3)ccc2S1(=O)=O	88*	-8
CC(=O)NC(=O)c1cc2ccccc2oc1=Nc1ccc(I)cc1	5	-3
CC(C)(C)c1ccc(C(N)=NOC(=O)Cc2cccs2)cc1	x	-4
N=c1n(CCO)c2ccccc2n1Cc1ccc(Cl)c(Cl)c1	13	-8
Cc1cccc(C2SC(=O)NC3=C2C(=O)c2ccccc23)c1 (centres undefined)	22	1
CCOC(=O)c1cnc2nc(C)ccc2c1Nc1cccc(Cl)c1	63*	-13
C[C@H]1[C@@H](OC(=O)Oc2ccc([N+](=O)[O-])cc2)CC[C@@]23CCCN2C(=O)CCC[C@@H]13	10	-9
Cc1ccccc1CC(=O)N1CCc2[nH]nc(C(=O)N3CCC(C)CC3)c2C1	2	2
CC1=NN(c2ccccc2)C(=O)/C1=C/c1ccccc1F	32	-4
CCOc1cc(C=C2C(=O)c3ccccc3C2=O)ccc1OC(C)C(=O)O (centres undefined)	16	-4
CCC1CCCCN1c1cc(SCC(=O)N2CCOCC2)ncn1 (centres undefined)	-4	1
COc1ccc(-n2nc(C(=O)N3CCC(C)CC3)c3ccccc3c2=O)c(OC)c1	0	51*
Cc1ccc(N2CCN3c4ccccc4CC(C(=O)N4CCSCC4)C3C2)cc1 (centres undefined)	58*	-1
COc1ccccc1C1C2=C(CC(C)(C)CC2=O)Nc2nc(SCc3ccccc3)nn21 (centres undefined)	12	-1
COCCCNC(=O)CN1CCN(c2ccccc2)C1=O	-16	-5
COc1ccc(C(=O)Nc2nnc(C3CC(=O)N(c4ccc(F)cc4)C3)o2)cc1OC (centres undefined)	54*	-7
O=C(Cc1ccc(F)cc1)Nc1nnc(-c2ccc3c(c2)CCCC3)o1	-10	-6
CCn1cc(CN2CCC(C(=O)NCc3ccc(OC)cc3)CC2)c2cc(OC)ccc21	20	1
COc1cccc(CC(=O)N2CCC3(CC2)Nc2cc(OC)ccc2-n2cccc23)c1	92*	-6
CC(C)C(=O)N1CCc2c(c(-c3nc(-c4ccccc4F)no3)nn2C)C1	-7	-2
COc1ccc(Nc2nc(Nc3ccc(OC)cc3)nc(Sc3nccn3C)n2)cc1	40	-1
Cc1ccc(C(=O)N2CCCCC2CCN2CCN(C)CC2)cc1 (centres undefined)	8	-4
Cc1cccn2c(=O)c3cc(C(=O)NC(C)c4ccccc4)c(=N)n(C4CCCCC4)c3nc12 (centres undefined)	54*	0
COc1ccccc1C(=O)NC1CCc2[nH]c3c(C)cc(Cl)cc3c2C1 (centres undefined)	92*	-3
O=[N+]([O-])c1ccc(CNc2ccc(F)c(F)c2)cc1	8	-3
SMILES	mHTT CaM bind	Pf apPOL inh
NS(=O)(=O)c1ccc(-c2ccc(C=O)o2)cc1	-3	-8
O=C(O)COc1ccccc1O	94*!	-1
Cc1cccc(F)c1NC(=O)C1CC1c1ccc(C(C)(C)C)cc1 (centres undefined)	-35	-1
O=C(CSc1nc(CC(=O)NC2CC2)cc(=O)[nH]1)Nc1ccc(OC(F)(F)F)cc1	-8	-2
O=C(Nc1ccc2c(c1)OCO2)C1CCN(c2cc(N3CCSCC3)ncn2)CC1	48	-6
COc1cc(/C=C2\C(=O)NN(c3ccc(C)c(Cl)c3)C2=O)cc(OC)c1OC	33	-4
COc1ccc(NC(=O)CC2(CC(=O)O)CCCC2)cc1OC	x	-6
O=C(Nc1c2c(nn1-c1cccc(Cl)c1)CS(=O)C2)c1cccc(Br)c1 (centres undefined)	16	-1
C=CCOc1ccc(C(Nc2ccccn2)c2ccc3ccc(C)nc3c2O)cc1 (centres undefined)	67*	-5
Cc1ccc(N=Cc2ccc(Br)c([N+](=O)[O-])c2)cc1	29	-5
O=C(N1CCN2CCCC2C1)C12CC3CC(C1)CC(n1cncn1)(C3)C2 (centres undefined)	-1	7
Cc1cccc(Nc2nccc(C3CCCN(C(=O)c4ccoc4)C3)n2)c1 (centres undefined)	29	1
CCC(C)C(=O)Nc1cc(Cl)c(Cl)cc1Cl (centres undefined)	-4	2
Cc1nnc(N2C(=O)C(O)=C(C(=O)c3ccco3)C2c2cccc(Oc3ccccc3)c2)s1 (centres undefined)	56*	-10
COc1ccc(-c2coc3c4c(ccc3c2=O)OCN(c2cc(Cl)c(OC)cc2OC)C4)cc1	60*	-1
COc1ccc2c(c1)CN(Cc1ccc(Cl)cc1)CO2	12	-9
Cc1cc2c(cc1C)NC(c1ccc(Cl)c(F)c1)C1=C(CC(C)(C)CC1=O)N2 (centres undefined)	59*	6
CSc1ccc(/C=C2\C(=O)Nc3ccc(Br)cc32)cc1	39	3
CCc1ccc(C(=O)N2CCCC(c3cccc(C(=O)NCc4cccnc4)c3)C2)cc1 (centres undefined)	13	-1
C=CCOc1ccc(CN2CCCCC2)cc1	-3	-38
N=C1S/C(=C\c2ccc(-c3cccc(Cl)c3)o2)C(=O)N1c1nccs1	57*	-9
CCCC(=O)NC(c1ccc(OC)cc1)c1cc(Cl)c2cccnc2c1O (centres undefined)	25	11
COc1ccc(C2C(C(=O)c3cccs3)=C(O)C(=O)N2CCCN(C)C)c(OC)c1 (centres undefined)	0	-7
COc1ccc(C=C2Oc3c(ccc(OC(=O)N4CCOCC4)c3C)C2=O)c(OC)c1	20	-1
Cc1nc(-c2ccnc(-c3cc(Cl)cc(Cl)c3)n2)cs1	x	-6
SMILES	mHTT CaM bind	Pf apPOL inh
Cc1nc(C(=O)N(C)C)c(C)n1C1CCN(C)CC1	-1	-4
COCCNC(=O)c1ccc(CS(=O)(=O)Cc2ccc(Cl)cc2)o1	-1	-14
COc1ccc(/C=C/C(=O)Nc2ccc3nc(N4CCN(C)CC4)cc(C)c3c2)cc1OC	51*	-2
CC1CCN(c2cc(C(C)C)c(C#N)c3nc4ccccc4n23)CC1	-11	-70
Cc1cccc2c(C3CCN(C(=O)c4ccccc4OC(F)(F)F)CC3)c[nH]c12	100*	-7
Cc1ccccc1NC(=O)CN1C(=O)CC(c2ccccc2)=Nc2cccnc21	-5	13
O=[N+]([O-])c1ccc(N2CCN(S(=O)(=O)c3ccccc3)CC2)cc1SCc1ccco1	98*	-9
O=C(NCc1ccco1)N1CCc2c(nc3cc(-c4ccccc4Cl)[nH]n3c2=O)C1	24	-2
O=C(Nc1c2c(nn1-c1ccc(F)cc1)CSC2)c1ccc(Cl)c([N+](=O)[O-])c1	6	-7
CC(C)(C)SCCNc1c([N+](=O)[O-])c(=O)oc2ccccc12	1	-4
COc1ccc(OC)c(NC(=O)c2c(NC(=O)CNCc3ccccc3)sc3c2CCC3)c1	-3	-1
CCOCCCNC(=O)c1cnn2c(C)c(Cc3ccccc3C)c(C)nc12	22	-11
COc1ccc(N(CC(=O)Nc2ccc(F)cc2F)S(=O)(=O)c2ccccc2)cc1Cl	18	-2
C=CCNC(=O)COc1ccc(Br)cc1C	-10	4
O=C(c1cccc(F)c1)N1CCC(n2nc(-c3ccsc3)ccc2=O)CC1	95*	-1
O=C(NCC1CC1)C1CCCN(c2cnc3nccnc3c2)C1 (centres undefined)	-10	-2
CCOc1ccc(S(=O)(=O)N2CCN(C)c3ccccc32)cc1	38	-1
Fc1cccc(CN2CCc3nc(N4CCN(c5ncccn5)CC4)ncc3C2)c1	100*	-3
O=C1Nc2ccc(Br)cc2/C1=C/c1ccc(O)cc1	100*	-29
